In the supplement of paper PMC7156485:
Values without a mark were called inactive.

Test system: TDF
Experiment: H1.0 immunofluorescence intensity relative to DMSO (% of DMSO); higher = stronger H1.0 induction, active = 120 or more
Details: concentration: 10 µM; 24 h
Outline: (§1)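 For HCC1569 and TDF cells, compounds at 10 µM were applied for 24 h at 37 °C in triplicate in 384-well plates. Cells were fixed in 3.7% formaldehyde, stained for H1.0 and with DAPI, and imaged at ×10 over six fields per well. The endpoint, H1.0 nuclear intensity or cell number, is shown as percent of the plate control using the median of replicates. Positional effects were smoothed for HCC1569 only.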
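Further: TDF is a line of transformed human dermal fibroblasts of mesenchymal origin.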

Row | SMILES | H1.0 immunofluorescence intensity
1 | O=C(O)CCc1nc(-c2ccccc2)c(-c2ccccc2)o1 [Oxaprozin] | 96.9
2 | O=c1cc(-c2ccc(O)cc2)oc2cc(O)cc(O)c12 [Apigenin] | 89.2
3 | OCCn1cc(-c2cnc3nnn(Cc4ccc5ncccc5c4)c3n2)cn1 | 99
4 | CC1(COc2ccc(CC3SC(=O)NC3=O)cc2)CCCCC1 (centres undefined) [Ciglitizone] | 96.5
5 | COc1cc2ncnc(Nc3cccc(Cl)c3)c2cc1OC [Tyrphostin AG 1478] | 96.2
6 | NC(=O)Nc1sc(-c2ccc(F)cc2)cc1C(N)=O [IKK-2 Inhibitor IV] | 95.8
7 | Cl.O.O=C(O)CN(CCN(CC(=O)O)Cc1ccccc1O)Cc1ccccc1O | 108

Test system: HCC1569
Experiment: H1.0 immunofluorescence intensity relative to DMSO (% of DMSO); higher = stronger H1.0 induction, active = 140 or more
Details: concentration: 10 µM; 24 h
Outline: as §1

Row | SMILES | H1.0 immunofluorescence intensity
8 | O=C1NC(=O)C(=Cc2ccc3nccnc3c2)S1 [PI 3-Kg Inhibitor] | 114
9 | CC(=O)c1ccc2c(c1)[C@H](NC(=O)c1ccc(F)c(Cl)c1)[C@H](O)C(C)(C)O2 | 99.5
10 | Br.CN1C2CCC1CC(OC(=O)C(O)c1ccccc1)C2 (centres undefined) | 94.6
11 | COc1ccccc1N1CCN(CCCNc2cc(=O)n(C)c(=O)n2C)CC1.Cl [Urapidil hydrochloride] | 103
12 | COC(C)(C)CCCC(C)CC=CC(C)=CC(=O)O (centres undefined) [Methoprene acid] | 94.6
13 | CS(=O)(=O)O.Cc1c(O)cccc1C(=O)NC(CSc1ccccc1)C(O)CN1CC2CCCCC2CC1C(=O)NC(C)(C)C (centres undefined) [Nelfinavir mesylate] | 116
14 | CN(C)CCCOc1nn(Cc2ccccc2)c2ccccc12 [Benzydamine] | 103
15 | CC(N=C(NC#N)Nc1ccncc1)C(C)(C)C (centres undefined) [Pinacidil] | 101
16 | COc1cc(-c2oc3cc(O)cc(O)c3c(=O)c2O)ccc1O [Isorhamnetine] | 116
17 | CCNC(=O)N1CCN(CCCC(c2ccc(F)cc2)c2ccc(F)cc2)CC1.Cl [Amperozide hydrochloride] | 99
18 | C=C(C)C1CCC2(C(=O)O)CCC3(C)C(CCC4C5(C)CCC(O)C(C)(C)C5CCC43C)C12 (centres undefined) [Betulinic acid] | 97
19 | CCCCCCCCCC(=O)NC(CN1CCOCC1)C(O)c1ccccc1.Cl (racemic) | 109
20 | CCCCCCCCCCCC=CCC=CCCCC(=O)O [5(Z), 8(Z)-Eicosadienoic acid] | 99.3
21 | NC(C(=O)O)C1CC1C(=O)O [(2S,1'S,2'S)-2-(carboxycyclopropyl)glycine] | 83.4
22 | Cc1ccc(Nc2nccc(N(C)c3ccc4c(C)n(C)nc4c3)n2)cc1S(N)(=O)=O [Pazopanib] | 156 (active)
23 | O=c1[nH]c(=O)n(C2CC(O)C(CO)O2)cc1I (centres undefined) [Idoxuridine] | 121
24 | COc1cc(C=Cc2ccccc2)oc(=O)c1 [5,6-Dehydrokawain] | 92.6
25 | CN(C)CCC(c1ccc(Cl)cc1)c1ccccn1 (centres undefined) [Chlorpheniramine] | 105
26 | Cl.NCCc1ccc(O)c(O)c1 [Dopamine hydrochloride] | 89.7
27 | CS(=O)(=O)O.Cc1ccc(N(CC2=NCCN2)c2cccc(O)c2)cc1 [Phentolamine mesylate] | 99.6
28 | COc1cc(Br)c(Nc2nc(-c3c(C)nc4ncccn34)cs2)c(Br)c1 | 199 (active)
29 | COC(=O)C1C2CC3c4[nH]c5cc(OC)ccc5c4CCN3CC2CC(OC(=O)c2cc(OC)c(OC)c(OC)c2)C1OC (centres undefined) [Reserpine] | 101
30 | O=c1[nH]ccc2c(O)cccc12 [1,5-Isoquinolinediol] | 91.6
31 | C[N+](C)(C)CCO.[Cl-] [2-hydroxy-N,N,N-trimethylethanaminium chloride] | 99.5
32 | CCC(CCC(C)C1CCC2C3CC=C4CC(O)CCC4(C)C3CCC12C)C(C)C (centres undefined) | 90.6
33 | CCCCCCCCC(O)C=CC=CC=CC(O)CCCC(=O)O (centres undefined) [Leukotriene B3] | 104
34 | COC(=O)C(N)Cc1ccc(Cl)cc1.Cl (racemic) [DL-p-Chlorophenylalanine methyl ester hydrochloride] | 104
